Records with an inconclusive call do not appear. Active and inactive are the calls of the source. Calls follow the shape of the dose curve; as a rule, active = well fitted inhibition curve with a large enough effect; inconclusive = small, poorly fitted or top-dose-only effect; inactive = flat fitted curve, though single readings scatter.
How the values were obtained:
Experiment in all cases: qHTS profiling for inhibitors of Plasmodium falciparum proliferation (AID 504749); also: nearly all actives have a fitted effect of over 60% in size
Conditions in all cases: P. falciparum in erythrocytes, SYBR Green DNA, 72 h; series mostly up to 28.7 µM
3D7 = system: 3D7
Procedure, shortened: (§1)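 Parasite proliferation within erythrocytes, 72 h exposure. Endpoint: SYBR Green I fluorescence after overnight lysis at room temperature. Controls: 0.29 uM artemisinin, DMSO.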

7G8 = system: 7G8
Procedure, shortened: as §1

AA1029 = system: AA1029
Procedure, shortened: as §1

ATS95 = system: ATS95
Procedure, shortened: as §1

CP185 = system: CP185
Procedure, shortened: as §1

CP191 = system: CP191
Procedure, shortened: as §1

CP237 = system: CP237
Procedure, shortened: as §1

CP238 = system: CP238
Procedure, shortened: as §1

CP247 = system: CP247
Procedure, shortened: as §1

CP265 = system: CP265
Procedure, shortened: as §1

CP286 = system: CP286
Procedure, shortened: as §1

DFO2036 = system: DFO2036
Procedure, shortened: as §1

FAB9 = system: FAB9
Procedure, shortened: as §1

HB3 = system: HB3
Procedure, shortened: as §1

P94_40 = system: P94_40
Procedure, shortened: as §1

PAD = system: PAD
Procedure, shortened: as §1

PC15 = system: PC15
Procedure, shortened: as §1

PC49 = system: PC49
Procedure, shortened: as §1

TAB109 = system: TAB109
Procedure, shortened: as §1

TAB165 = system: TAB165
Procedure, shortened: as §1

Measured: Potency

CC(=O)OC1CC2CCC1(C)C2(C)C (stereo not given)
inactive: all assays above
